From PMC4336329 (PLoS ONE, 2015)
The whole screen tested about 310,000 compounds, of which about 14,000 (4.5%) showed an effect of 50% or more. The effect is printed as a negative number. Many of the other results were omitted from the sample, so strong results are more common in it than they were.

target: human ether-à-go-go-related gene (hERG) potassium channel (human, UniProt Q12809); experiment: primary screen, population patch clamp on CHO cells stably expressing hERG; higher = less effect of the substance
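Also: peak tail current of the secondary pulse compared with the same well before compound.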

Chain of human ether-à-go-go-related gene (hERG) potassium channel (Q12809 whole entry, looked up): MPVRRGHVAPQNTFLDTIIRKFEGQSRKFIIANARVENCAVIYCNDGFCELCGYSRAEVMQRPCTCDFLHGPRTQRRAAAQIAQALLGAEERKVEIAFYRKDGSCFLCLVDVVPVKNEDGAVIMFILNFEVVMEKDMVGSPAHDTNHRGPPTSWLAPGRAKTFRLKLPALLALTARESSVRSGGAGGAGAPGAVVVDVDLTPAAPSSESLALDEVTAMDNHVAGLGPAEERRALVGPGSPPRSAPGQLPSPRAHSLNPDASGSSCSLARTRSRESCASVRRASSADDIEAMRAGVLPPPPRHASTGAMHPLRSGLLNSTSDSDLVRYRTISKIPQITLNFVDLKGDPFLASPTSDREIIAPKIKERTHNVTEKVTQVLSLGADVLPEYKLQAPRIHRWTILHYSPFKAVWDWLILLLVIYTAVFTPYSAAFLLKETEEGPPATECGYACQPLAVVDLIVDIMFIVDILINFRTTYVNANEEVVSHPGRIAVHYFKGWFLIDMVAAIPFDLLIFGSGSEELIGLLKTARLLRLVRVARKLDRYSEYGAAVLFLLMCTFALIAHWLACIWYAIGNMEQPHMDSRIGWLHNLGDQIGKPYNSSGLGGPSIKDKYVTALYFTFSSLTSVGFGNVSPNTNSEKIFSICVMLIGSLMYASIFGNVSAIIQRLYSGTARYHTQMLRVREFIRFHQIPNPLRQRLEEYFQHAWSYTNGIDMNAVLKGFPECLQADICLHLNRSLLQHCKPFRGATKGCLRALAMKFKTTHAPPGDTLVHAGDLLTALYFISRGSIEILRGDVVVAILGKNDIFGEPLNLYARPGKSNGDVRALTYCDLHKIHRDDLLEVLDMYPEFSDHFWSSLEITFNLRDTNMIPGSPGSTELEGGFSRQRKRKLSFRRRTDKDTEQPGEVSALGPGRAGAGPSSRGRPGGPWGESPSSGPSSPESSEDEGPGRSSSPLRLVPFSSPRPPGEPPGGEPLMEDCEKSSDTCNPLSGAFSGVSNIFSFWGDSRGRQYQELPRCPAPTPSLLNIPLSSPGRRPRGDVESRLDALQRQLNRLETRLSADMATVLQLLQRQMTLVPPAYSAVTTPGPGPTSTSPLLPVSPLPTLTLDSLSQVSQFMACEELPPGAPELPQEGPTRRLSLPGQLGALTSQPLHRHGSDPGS

Row | Compound | hERG current change (%, negative = inhibition) at 10uM [%]
1 | O=C(CSc1nc2ccccc2[nH]1)N1CCCCC1 | -2
2 | O=c1c2ccccc2sc2ccc(NCCCN3CCOCC3)cc12 | -54.2
3 | COc1ccc(CN2CCCC(C(=O)c3ccc4c(c3)OCO4)C2)c(F)c1 (centres unmarked) | -64.2
4 | CCC(c1nnnn1Cc1ccco1)N1CCN(C(=O)c2ccco2)CC1.Cl (centres unmarked) | -20.6
5 | CC1CCN(CCC(=O)Nc2ccc(Cl)cc2)CC1.Cl | -56.9
6 | Cc1cccc2nc(CSc3nnnn3-c3ccccc3)cn12 | -41.5
7 | Cc1nn(-c2ccccc2)c2c1C(c1ccc(Cl)cc1)N(c1ccccc1)C(=O)N2 (centres unmarked) | -64.6
8 | CCN(C1CCCCC1)S(=O)(=O)c1ccc(C(=O)O)cc1 | 6.74
9 | CCN(CC)c1ccc(C(=O)N/N=C(\C)c2ccc(OC)c(OC)c2)cc1 | 3.53
10 | CC(C)NCCOCCOc1ccc(Cl)cc1Br.O=C(O)C(=O)O | -32.2
11 | CC1CCN(C(=S)c2cn(Cc3ccc(F)cc3)c3ccccc23)CC1 | -1.82
12 | O=S(=O)(NCc1ccccc1)[C@@H]1CC2C=CC1C2 (some centres unmarked) | 1.81
13 | COc1ccccc1N1CCN(C(=O)CN2C(=O)c3cccc4cccc(c34)C2=O)CC1 | 16.9
14 | CCN1CCCC1CNC(=O)Cn1cccc1C(=O)c1ccccc1 (centres unmarked) | -3.53
15 | COc1ccc(N2CCN(C(=O)c3cccc(NC(=O)c4ccco4)c3)CC2)cc1 | -43.8
16 | CC1CCC(NC(=O)c2cc(C3CC3)nn2-c2ccccc2)CC1 (centres unmarked) | -34.9
17 | Cc1sc2ncnc(NCC(O)c3ccc([N+](=O)[O-])cc3)c2c1C (centres unmarked) | -71.6
18 | CC(C)CNc1nc(Oc2ccc(=O)[nH]n2)nc(N2CCOCC2)n1 | 7.99
19 | CCc1cccc(NC(=O)C2CCCN(c3ncnc4c3nc3n4CCCCC3)C2)c1 (centres unmarked) | -46.4
20 | Cc1nn(-c2ccccc2)c(C)c1C(=O)NCc1ccc(S(N)(=O)=O)cc1 | 20.1
21 | O=C(CN1C(=O)c2cccc3cccc(c23)C1=O)N1CCCCCC1 | 9.58

Row | Compound | hERG current change (%, negative = inhibition) at 10uM [%]
22 | Cc1ccc(C(CC(=O)N2CCCCC2)c2ccccc2)c(O)c1C (centres unmarked) | -22.1
23 | O=C(NCCN1CCOCC1)c1cccc(S(=O)(=O)N(Cc2ccccc2)c2ccccc2)c1 | -19.3
24 | CC(C(=O)NC1C(=O)N2C(C(=O)O)=C(CSc3nnnn3C)CSC12)n1cc(Br)cn1 (centres unmarked) | 25.1
25 | O=C(c1cccc(S(=O)(=O)N2CCc3ccccc32)c1)N1CCc2ccccc2C1 | -13
26 | Clc1ccc(-c2nc(NCCCN3CCOCC3)c3ccccc3n2)cc1 | -18.9
27 | Cc1ccc(-c2nnc3sc(CCc4ccccc4)nn23)cc1 | 6.39
28 | Nn1c(SCC(=O)NC2CCS(=O)(=O)C2)nnc1-c1cccs1 (centres unmarked) | 16.7
29 | COc1ccc(CN(C)C(=O)Cn2ccc(NC(=O)OCc3ccccc3)nc2=O)cc1OC | -20.4
30 | O=C(CN1CCN(S(=O)(=O)c2ccc(Br)cc2)CC1)N/N=C/c1ccc(Br)s1 | -17.6
31 | O=C(CCN1CCN(C/C=C/c2ccccc2)CC1)Nc1ccc(Cl)cc1 | -78.2
32 | CN(CC(=O)Nc1c(Cl)cccc1Cl)C(=O)c1ccc(-n2cncn2)c([N+](=O)[O-])c1 | 5.71
33 | N=c1c(C(=O)NCCc2ccccc2)cc2c(=O)n3ccccc3nc2n1CCCN1CCOCC1 | -76.2
34 | N#Cc1cc2sc3nnc(-c4ccncc4)n3c2cc1C#N | -54
35 | CCC12CN3CCN(CC(C3)/C1=N/NC(N)=O)C2 | 21
36 | COc1ccccc1N1CCN(c2nc(C)cc(=O)[nH]2)CC1 | 11.6
37 | CCc1nnc(NC(=O)C2(C)COC(c3ccc(OC)cc3)OC2)s1 (centres unmarked) | 10.1
38 | O=C(C#Cc1ccccc1)c1ccco1 | 5.83
39 | COc1ccc(N2CCN(C(=O)CSc3ccccc3N)CC2)cc1 | 3.07
40 | CCCN(CCC)S(=O)(=O)c1ccc2c(c1)CCCN2C(C)=O | -47.2
41 | O=C1c2ccccc2C2(c3ccccc3)NCCN12 (centres unmarked) | 5.86
